LmPK inhibitor = inhibitors of Leishmania mexicana pyruvate kinase. Q27686. purified LmPK, Kinase-Glo ATP luminescence, 1 h. Potency, µM (doses to about 57.5 µM), inactives show top-dose activity change, negative = inhibition, actives largely listed as inhibitors. 0.37% of 290,000 active; note: % is set by controls: 0 for no effect and ±100 for the full control effect
Target sequence (Q27686 whole entry, looked up): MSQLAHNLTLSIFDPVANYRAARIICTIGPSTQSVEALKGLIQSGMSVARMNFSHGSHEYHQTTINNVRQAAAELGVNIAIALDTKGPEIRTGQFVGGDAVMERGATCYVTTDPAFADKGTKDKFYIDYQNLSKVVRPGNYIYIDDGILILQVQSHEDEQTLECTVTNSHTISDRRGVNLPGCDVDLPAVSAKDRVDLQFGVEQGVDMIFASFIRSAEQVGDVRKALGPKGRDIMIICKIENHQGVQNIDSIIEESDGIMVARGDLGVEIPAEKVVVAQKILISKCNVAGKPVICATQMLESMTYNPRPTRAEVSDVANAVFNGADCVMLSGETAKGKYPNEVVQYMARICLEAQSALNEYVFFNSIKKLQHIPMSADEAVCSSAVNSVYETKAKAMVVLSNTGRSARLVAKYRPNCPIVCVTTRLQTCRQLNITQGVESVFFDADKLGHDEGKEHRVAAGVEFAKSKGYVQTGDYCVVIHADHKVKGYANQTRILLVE
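ATP generated from ADP (0.1 mM) and PEP (0.5 mM) by 0.1 nM LmPK over 1 h at room temperature (pH 7.2 imidazole buffer) was detected by coupled luciferase luminescence. Values were normalized to uninhibited and no-enzyme wells.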
NS1 function inh = influenza NS1 inhibition; 0.4% of 270,000 active; Potency, µM (highest dose often 46.1 µM), for inactives: at the top dose activity, positive = more growth; calls by dose curve; note: actives are rising curves; nearly all actives have a fitted effect of over 50% in size
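OD600 was taken as the measure of yeast growth restored by compound in an NS1-expressing S. cerevisiae strain. Cells had been washed out of glucose medium and diluted 1:100 into galactose -URA medium, pH 6.0.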
RE007 growth inh = less growth of the S. pombe RE007 Vpr strain; 0.21% of 360,000 active; S. pombe RE007 Vpr strain, BacTiter-Glo ATP luminescence, 24 h; Potency, µM (series often up to 92.2 µM), inactives show at the highest dose activity change, negative = less growth, hits mostly inhibitors; AID 651644; active = well fitted falling curve with a large enough effect; inconclusive = small, poorly fitted or top-dose-only effect; inactive = no such curve, though single readings can be large or run the other way; note: % is set by controls: 0 for no effect and ±100 for the full control effect; nearly all actives have a fitted effect of over 50% in size
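Fission yeast strain RE007, carrying one chromosomally integrated HIV-1 vpr copy, was seeded at OD 0.01 in PMG+AL medium with 23 nL pinned compound. After 24 h at 30 °C and 99% humidity, viability was read by BacTiter-Glo luminescence.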
SARS PLP yeast = blocks SARS-CoV papain-like protease in a yeast assay | S. cerevisiae expressing SARS-CoV PLpro, growth rescue | Potency, µM (highest dose often 32.9 µM), without a hit: at the top dose activity, positive = growth rescue, actives largely listed as activators | 0.19% of 330,000 active; calls by dose curve; note: 0% is about no effect; nearly all actives have a fitted effect of over 55% in size
Sm TGR inh = blocks Schistosoma mansoni thioredoxin glutathione reductase. Q962Y6. Potency, µM (series often up to 114 µM), for the others: at the highest dose activity change, negative = inhibition, usual class: inhibitors. purified TGR, DTNB reduction, TNB absorbance 405 nm. 3% of 360,000 active; note: % is set by controls: 0 for no effect and ±100 for the full control effect; nearly all actives have a fitted effect of over 60% in size
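TGR 20 nM + NADPH 100 uM (dispensed conc.), cpd preinc 15 min RT; start with NADPH (500 uM addition) then DTNB (15 mM addition). Kinetic TNB absorbance, 405 nm filter. Four-parameter Hill fit across titration.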
Tb PYK inh = blocks Trypanosoma brucei pyruvate kinase; AID 624173; Potency, µM (series often up to 76.8 µM), without a hit: at the highest dose activity, negative = inhibition, usual class: inhibitors; Q57TT1; 0.12% of 410,000 active; TbPYK enzyme, Kinase-Glo Plus ATP luminescence, 45 min; note: % is set by controls: 0 for no effect and ±100 for the full control effect; nearly all actives have a fitted effect of over 50% in size
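Screened from lowest to highest concentration, compounds were pinned into TbPYK/substrate mixtures, and ADP (130 uM final) was added. Plates sat at room temperature for 45 min prior to Kinase-Glo Plus detection by luminescence.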
Numbers without * were called inactive; ? = inconclusive; . = not tested or not shown. Compounds with a hit are over-represented: about 3.3% of the library has one in this group of screens. Unless noted, calls come from the whole dose curve; as a rule, active = well fitted curve in the direction sought with a large enough effect; inconclusive = small, poorly fitted or top-dose-only effect, or another doubt; inactive = no such curve, though single readings can be large; an effect the other way counts as inactive or inconclusive. Potency is the fitted concentration of half-maximal effect.

SMILES	LmPK inhibitor	NS1 function inh	RE007 growth inh	SARS PLP yeast	Sm TGR inh	Tb PYK inh
O=C(NC(Cc1ccccc1)C(=O)O)/C(=C/c1ccccc1)NC(=O)c1ccc(Br)o1 (configuration not stated)	4%	15%	19%	1%	-6%	12%
Cc1ccc(C(=O)CSc2nnc(-c3ccco3)n2CC2CCCO2)cc1 (configuration not stated)	8%	-9%	-4%	-3%	20µM*	-28%
Cn1c(=O)c2c(SCC(=O)Nc3ccccc3C(F)(F)F)nc(C3CCCC3)nc2n(C)c1=O	.	.	.	.	-1%	-2%
Cn1c(NCCCO)nc2c1c(=O)n(Cc1ccccc1F)c(=O)n2C	-1%	3%	-3%	6%	6%	-10%
O=C(Oc1ccc[nH]c1=O)c1cc([N+](=O)[O-])cc([N+](=O)[O-])c1	-2%	3%	.	2%	79µM*	2%
CN(C(=O)Cn1c(=O)n(CCC(=O)NCc2ccc3c(c2)OCO3)c(=O)c2sccc21)c1ccccc1	.	.	.	.	0%	3%
CCC(c1nnnn1CCc1ccccc1)N(Cc1ccco1)Cc1cc2cc(C)cc(C)c2[nH]c1=O (configuration not stated)	2%	2%	7%	-2%	56µM*	-2%
COc1ccc(N=Nc2nc3cc(Br)c(Br)cc3n2C)c(OC)c1	22%	?	15%	.	45µM*	-12%
CCOC(=O)c1cc2c(=O)n3ccccc3nc2n(Cc2ccco2)c1=NC(=O)c1ccccc1Br	.	.	.	.	1.6µM*	-7%
COc1ccc(-c2n[nH]c(=S)n2-c2cc(OC)ccc2OC)cc1	3.5µM*	6%	6%	0%	6%	2.8µM*
CC(=O)OC1CC(OC2C(O)CC(OC3C(O)CC(O[C@H]4CC[C@]5(C)C6CC[C@]7(C)[C@@H](C8=CC(=O)OC8)[C@@H](O)C[C@]7(O)[C@@H]6CC[C@@H]5C4)OC3C)OC2C)OC(C)C1OC1OC(CO)C(O)C(O)C1O (some centres not stated)	.	.	.	.	.	1%
Cn1c(=O)c(=O)n(C)c2cc(N3CCOCC3)c(NS(=O)(=O)c3ccc(Br)cc3)cc21	-4%	4%	1%	4%	25µM*	-12%
COc1ccccc1CCNS(=O)(=O)c1ccc(N2CCCCS2(=O)=O)cc1	.	.	.	.	4%	3%
C1=C(c2ccccc2)CCN(c2nc3ccccc3n3cnnc23)C1	6%	-64%	25%	7%	3.5µM*	1%
CCOc1ccc(NC(=O)C(C)n2c(=O)cc(C)c3c(C)nn(-c4ccccc4)c32)cc1 (configuration not stated)	.	.	.	.	5%	-4%
COc1ccc(/C=C2\C(=O)NC(=S)N(C)C2=O)cc1C	10%	7%	24%	0%	7.1µM*	?
O=C(/C=C/c1ccco1)Nc1ccccn1	14µM*	-3%	-23%	-38%	1%	-21%
C=CCN1C(=O)S/C(=C/c2ccc(Sc3nc4ccccc4[nH]3)o2)C1=O	4%	22%	-2%	-1%	-1%	-5%
CC(=O)c1ccc(NC(=S)Nc2cccc3cnccc23)cc1	5%	-45%	-29%	-5%	20µM*	-13%
Nc1ccc(Oc2c(Cl)cccc2Cl)nc1	1%	0%	2%	0%	?	0%
O=C(NNc1nc2cc3c(cc2s1)OCCO3)c1ccc(F)cc1	-2%	.	-3%	4%	-1%	-18%
Cc1nnc(Sc2cc(NCCO)c([N+](=O)[O-])c3nonc23)s1	-2%	.	7%	4%	?	-7%
O=c1c(Br)c(Br)cnn1-c1ccccc1	3%	-44%	?	1%	3.2µM*	5%
Cc1noc(C)c1S(=O)(=O)NCCc1csc2nc(-c3ccc(F)cc3)nn12	.	.	.	.	-1%	6%
CCOc1ccc(NC(=O)Nc2ccccc2SC)cc1	7.9µM*	-6%	-7%	-1%	-3%	-9%
SMILES	LmPK inhibitor	NS1 function inh	RE007 growth inh	SARS PLP yeast	Sm TGR inh	Tb PYK inh
CSc1ncnc2nc[nH]c12	.	-24%	.	.	.	.
CCOc1ccc(C(c2c(O)cc(C)n(CCOC)c2=O)N2CCN(c3ccccc3)CC2)cc1 (configuration not stated)	.	.	.	.	6.3µM*	3%
CC(=O)N1CCc2cc(C(=O)CN3CCN(C(=O)c4ccco4)CC3)ccc21	6%	3%	0%	4%	14µM*	-11%
Cc1ccc2nc(-c3ccc(NC(=O)COc4ccc(Cl)c(C)c4)cc3)sc2c1	.	.	.	.	-2%	-4%
NS(=O)(=O)c1cccc(NC(=O)C2CC(=O)N(Cc3ccco3)C2)c1 (configuration not stated)	-2%	5%	-2%	-2%	50µM*	4%
O=c1c(C(c2ccc(Br)cc2)c2c(O)nc3n(c2=O)CCS3)c(O)nc2n1CCS2	4%	9%	10%	2%	?	-4%
CCOc1ccc(C2C3=C(CCCC3=O)Nc3ccc4ncccc4c32)cc1 (configuration not stated)	2%	2%	4%	1%	18µM*	1%
CCOc1ccc(-c2nnc(SCC(=O)NCc3ccc(Cl)cc3)o2)cc1	.	.	.	.	14µM*	-4%
S=c1[nH]nc(-c2ccncc2)n1/N=C/C=C/c1ccco1	0%	10%	5%	-1%	22µM*	?
N[C@@H](Cc1[nH]nc2ccccc12)C(=O)O	.	6%	.	.	.	.
Cc1ccccc1-c1nc(CS(=O)(=O)CC(=O)N2CCOCC2)c(C)o1	-7%	0%	-6%	6%	16µM*	6%
CN(c1ccc(-c2csc(NC(=O)C3CC(=O)N(Cc4ccco4)C3)n2)cc1)S(C)(=O)=O (configuration not stated)	.	.	9%	4%	-26%	-2%
O=C(CCl)NC(Cc1ccccc1)c1ccccc1 (configuration not stated)	-2%	-2%	15%	1%	22µM*	-6%
COc1ccc(-c2nc(CSCC(=O)NCc3ccco3)c(C)o2)cc1	8%	-2%	8%	12%	45µM*	3%
COc1ccc(-n2nc(C(=O)N3CCC(C)CC3)c3c4ccccc4n(C)c3c2=O)cc1Cl	.	.	.	.	-2%	2%
Cc1ccc(N2C(=O)CC(Nc3ccc(Cl)c(S(=O)(=O)N(C)C)c3)C2=O)c(C)c1 (configuration not stated)	-1%	-8%	-6%	-6%	32µM*	5%
CCOc1ccc2nc(N3CCN(C(=O)c4ccc5c(c4)CCCC5)CC3)sc2c1	.	.	.	.	8%	-2%
Cc1cccc(N2CCN(c3ccc4cc(S(=O)(=O)N5CCC(C)CC5)ccc4n3)CC2C)c1 (configuration not stated)	.	.	.	.	-1%	3%
CC1=NN(Cc2ccccc2)C(=O)C1C(c1ccccc1)C(C#N)C#N (configuration not stated)	-1%	29%	-15%	0%	-7%	-8%
